The values below come from PubChem BioAssay AID624330 (Southern Research Specialized Biocontainment Screening …, 2012).

Structures are written as SMILES. About 2,100 (0.62%) of roughly 340,000 compounds were called active.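 How the source made its calls: active means first-screen hits whose inhibition reached a set limit at any dose in the follow-up dose series; inconclusive means inhibition above the set first-screen limit but never retested; inactive means the rest.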 A selection follows. Entries with a potency or affinity are not part of this list.

Rac GTPase-activating protein 1 (Homo sapiens), sequence (Q9H0H5 whole entry, looked up): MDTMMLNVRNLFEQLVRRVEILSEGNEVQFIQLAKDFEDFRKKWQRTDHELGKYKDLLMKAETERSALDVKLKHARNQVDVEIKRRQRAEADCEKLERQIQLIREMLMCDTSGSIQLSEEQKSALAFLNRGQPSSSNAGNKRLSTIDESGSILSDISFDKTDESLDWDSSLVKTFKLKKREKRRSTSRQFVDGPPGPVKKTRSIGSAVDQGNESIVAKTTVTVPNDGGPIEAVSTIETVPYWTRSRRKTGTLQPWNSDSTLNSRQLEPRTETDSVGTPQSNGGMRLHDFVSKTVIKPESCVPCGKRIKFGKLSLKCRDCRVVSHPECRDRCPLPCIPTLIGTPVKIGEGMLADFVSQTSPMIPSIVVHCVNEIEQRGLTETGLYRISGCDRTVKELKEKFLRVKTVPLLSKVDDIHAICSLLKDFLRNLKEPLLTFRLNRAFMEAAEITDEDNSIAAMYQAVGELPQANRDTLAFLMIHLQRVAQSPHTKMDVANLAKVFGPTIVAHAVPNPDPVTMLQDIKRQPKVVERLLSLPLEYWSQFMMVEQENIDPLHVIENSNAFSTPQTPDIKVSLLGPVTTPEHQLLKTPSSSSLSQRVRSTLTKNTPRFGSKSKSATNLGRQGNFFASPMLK

This experiment addresses Rac GTPase-activating protein 1 (Homo sapiens) (UniProt Q9H0H5). Briefly: blockers of MgcRacGAP-driven Rac1 GTP hydrolysis – biochemical, ADP Hunter fluorescence, primary and confirmatory, confirmation (AID 624330).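 Further: fluorescence reports GDP produced by GAP-driven GTP hydrolysis.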 The note with it: MgcRacGAP-stimulated Rac1 GTP hydrolysis, at 30 µM, active compounds read high, GST-tagged Rac1 F28L mutant substrate.
Consider `Oc1ccccc1C1Nc2cccc3cccc(c23)N1`, for which the inhibition (usually the relative decrease from the control value, in per cent) is 26.2% (inactive).

With `COc1ccc(Br)cc1C1Nc2cccc3cccc(c23)N1`, the inhibition was 13.1% (inactive).

Take `COc1cc(C2Nc3cccc4cccc(c34)N2)cc(OC)c1O`: the inhibition was 12.2% (inactive).

In the case of `COc1ccc(C2Nc3cccc4cccc(c34)N2)cc1`, the inhibition is 16% (inactive).

As for `O=C(Oc1cccc2cccnc12)c1ccco1`, the inhibition is 12.4% (inactive).

In the case of `COCC(=O)N(Cc1cc2cc(C)ccc2[nH]c1=O)c1ccc(C)c(C)c1`, the inhibition is 16.2% (inactive).

Take `O=[N+]([O-])c1ccc(Cl)c(S(=O)(=O)/N=C(/c2ccccc2)N2CCOCC2)c1`: the inhibition is 2.34% (inactive).

As for `Cc1ccccc1C(=O)N1CCC(C(=O)NCc2ccc(Cl)cc2)CC1`, the inhibition was 8.11% (inactive).

Consider `CC(OC(=O)CC1CCCCC1)C(=O)Nc1ccc(S(N)(=O)=O)cc1` (stereo not given), for which the inhibition was 1.14% (inactive).

Take `Cc1cc(C)c(C)c(S(=O)(=O)Nc2ccc(OCC(=O)O)cc2)c1C`: the inhibition is -3.75% (inactive).

In the case of `Cc1cc(C)c(S(=O)(=O)Nc2ccccc2)c(C)c1`, the inhibition is -2.09% (inactive).

Consider `Cc1cc(C)c(C)c(S(=O)(=O)Nc2ccc(C(N)=O)cc2)c1C`, for which the inhibition is 13.9% (inactive).

In the case of `CC(=O)c1ccc(NS(=O)(=O)c2c(C)cc(C)cc2C)cc1`, the inhibition was 2% (inactive).

Regarding `O=C(NC1CC1)c1ccc(CN(c2ccccc2)S(=O)(=O)c2ccccc2)cc1`, the inhibition is 5.44% (inactive).

On to `O=C(Nc1cccc(-c2ccc(N3CCOCC3)nn2)c1)c1ccc(Cl)cc1`, for which the inhibition is 3.67% (inactive).

Turning to `CCc1c(C)nc(SCC(=O)N2CCN(c3ccccc3)CC2)[nH]c1=O`, the inhibition was 13% (inactive).

As for `O=[N+]([O-])c1cc(Cc2ccccc2)cc(C=Nc2ccc(N3CCOCC3)cc2)c1O`, the inhibition was 27.8% (inactive).

In the case of `Cc1ccc(N=Cc2cc(Cc3ccccc3Cl)cc([N+](=O)[O-])c2O)c(O)c1`, the inhibition is 20.2% (inactive).

`O=C(COC(=O)c1cnccn1)NCCc1ccc(Cl)cc1`: the inhibition is 8.82% (inactive).

Consider `CCOc1ccc(C(=O)NNC(=O)C2CC(=O)N(c3ccc(C)cc3)C2)cc1` (stereo not given), for which the inhibition is 5.17% (inactive).

Turning to `O=C(O)c1ccc(/C=N/Nc2ncc(Cl)cc2Cl)cc1`, the inhibition is 2.45% (inactive).

`Fc1ccc(/C=N/Nc2nccnc2Cl)cc1`: the inhibition is 15.7% (inactive).

With `Oc1ccccc1/C=N/Nc1nccnc1Cl`, the inhibition was 5.4% (inactive).

As to `Clc1cnc(N/N=C/c2ccncc2)c(Cl)c1`, the inhibition is 3.41% (inactive).

With `Oc1ccc(/C=N/Nc2ccnc3cc(Cl)ccc23)c(O)c1`, the inhibition was 17.9% (inactive).

Take `Clc1nccnc1N/N=C/c1ccc(Br)cc1`: the inhibition was 13.4% (inactive).

With `CCC(NC(=O)c1ccccc1NC(=O)C(C)(C)C)C(=O)N1CCCC1` (stereo not given), the inhibition was 7.5% (inactive).

As to `CCN(C(=O)CSc1nc2cc(S(=O)(=O)N(CC)CC)ccc2n1CC)C1CCS(=O)(=O)C1` (stereo not given), the inhibition was 0.8% (inactive).

Regarding `COCCN(C(=O)c1cccc(-n2cnnn2)c1)c1c(N)n(CC(C)C)c(=O)[nH]c1=O`, the inhibition is 5.99% (inactive).

Take `CCc1cc(C(=O)N2CCN(S(=O)(=O)c3ccc(Cl)cc3)CC2)sc1C`: the inhibition was 1.55% (inactive).

Turning to `O=C(c1cc(S(=O)(=O)N2CCCCC2)ccc1N1CCOCC1)N1CCN(Cc2ccccc2)CC1`, the inhibition was 7.61% (inactive).

`NC(=S)NNC(=O)[C@@H]1CCCC[C@@H]1C(=O)O`: the inhibition was 11.2% (inactive).

`C=CCOc1cccc(/C=N/NC(=O)CN2CCCCC2)c1`: the inhibition is 8.26% (inactive).

Take `O=C(C[C@H]1C/C=C\C[C@@H](Cc2ccc(F)cc2)C(=O)OC[C@H]2CCCN2C1=O)N[C@@H](CO)Cc1ccccc1`: the inhibition is 4.35% (inactive).

On to `CC(NC(=O)c1cccc(C(F)(F)F)c1)C1CCCO1` (stereo not given), for which the inhibition is 6.29% (inactive).

Regarding `CC1OC(OCC2OC(Oc3c(-c4ccc(O)cc4)oc4cc(O)cc(O)c4c3=O)C(O)C(O)C2O)C(O)C(O)C1O` (stereo not given), the inhibition was 7.46% (inactive).

As to `O=c1c2cc(O)c(O)cc2oc2cc(O)c(C3OC(CO)C(O)C(O)C3O)c(O)c12` (stereo not given), the inhibition was 23.9% (inactive).

For `O=c1cc(-c2ccc(O)cc2)oc2cc(O)c([C@@H]3O[C@H](CO)[C@@H](O)[C@H](O)[C@H]3O)c(O)c12`, the inhibition is 4.21% (inactive).

Turning to `O=c1cc(-c2ccc(O)cc2)oc2c([C@@H]3O[C@H](CO)[C@@H](O)[C@H](O)[C@H]3O)c(O)c([C@@H]3O[C@H](CO)[C@@H](O)[C@H](O)[C@H]3O)c(O)c12`, the inhibition was 5.95% (inactive).

For the compound `O=c1cc(-c2ccc(O)cc2)oc2cc(O)c(C3OC(CO)C(O)C(O)C3O)c(O)c12` (stereo not given), the inhibition is 12.2% (inactive).

In the case of `COc1ccc(-c2cc(=O)c3c(O)cc(OC4OC(COC5OC(C)C(O)C(O)C5O)C(O)C(O)C4O)cc3o2)cc1O` (stereo not given), the inhibition is 4.67% (inactive).

Consider `CCn1ncc([N+](=O)[O-])c1C(=O)Nc1c(C)nn(Cc2ccc(F)cc2)c1C`, for which the inhibition was -5.73% (inactive).

As to `CN(C)S(=O)(=O)N1CCN(Cc2ccccc2)CC1`, the inhibition was -9.47% (inactive).

Regarding `COc1cccc(C(=O)NC2(C(F)(F)F)N=C3SCCN3C2=O)c1` (stereo not given), the inhibition was 8.58% (inactive).

With `COc1ccc(C(=O)N/N=C(/C)c2cccc(NC(=O)c3ccccc3F)c2)cc1`, the inhibition was 6.03% (inactive).

Regarding `Cc1nc2ccccc2c(=O)n1NC(=O)Cc1ccc(Br)cc1`, the inhibition was 1.21% (inactive).

For `C=CCc1c(C)nc(-c2ccccc2)nc1Nc1ccccc1O`, the inhibition was -2.42% (inactive).

Take `C=CCc1c(C)nc(-c2ccccc2)nc1N/N=C/c1ccccc1`: the inhibition is 9.45% (inactive).

For the compound `COc1ccc(NC(=O)CN2C(=O)C(C)Oc3ccccc32)c(OC)c1` (stereo not given), the inhibition is 9.91% (inactive).

For `CC(C)(C)C(=O)NCc1ccc(C(=O)CSc2nnc3n2CCCCC3)s1`, the inhibition is 9.14% (inactive).

Take `CCOc1ccc(C(CC(=O)O)NC(=O)c2ccco2)cc1OC` (stereo not given): the inhibition was 5.75% (inactive).

Turning to `Cc1cc(N/N=C/c2ccc(O)cc2O)c2ccccc2n1`, the inhibition is -8.64% (inactive).

`Cc1cc(N/N=C/c2ccc(O)cc2O)nc(-c2ccccc2O)n1`: the inhibition is 9.61% (inactive).

`Oc1ccc(/C=N/Nc2cccc3cccnc23)c(O)c1`: the inhibition is 0.03% (inactive).

For the compound `COc1cccc(/C=N/Nc2cc(Cl)nc(C)n2)c1O`, the inhibition is -19.7% (inactive).

Regarding `Oc1ccc(/C=N/Nc2ccc3ccccc3c2)c(O)c1`, the inhibition was 9.51% (inactive).

On to `Oc1cccc(C=NNc2ccccn2)c1`, for which the inhibition was 2.05% (inactive).

Take `Cc1ccc(-c2c(C(=O)NC(C)C)oc(=O)c3ccccc23)cc1`: the inhibition is 5.65% (inactive).

Take `CCCCSc1ncnc2c1ncn2C1CCCCO1` (stereo not given): the inhibition was 0.67% (inactive).

Turning to `CC12CCC(C(=O)Nc3cc(Cl)ccc3Cl)(C(Br)C1=O)C2(C)C` (stereo not given), the inhibition was 8% (inactive).

Regarding `CC(=O)/C(=C/N(C)C)Sc1ccc(C)cc1`, the inhibition is -4.58% (inactive).

For the compound `COC(=O)[C@@]12CCCN1[C@H](c1ccc(-c3ccccc3)cc1)[C@@H]1C(=O)N(C)C(=O)[C@@H]12`, the inhibition is 10.8% (inactive).

Turning to `O=C(COC(=O)CCS(=O)(=O)c1ccc(Cl)cc1)Nc1ncc(Cl)cc1Cl`, the inhibition is -0.72% (inactive).

Consider `CCN=C1S/C(=C\c2ccc(OCC)c(OC)c2)C(=O)N1CC`, for which the inhibition is 2.65% (inactive).

Turning to `CC(C)(C)c1ccc(/C=C2\SC(=O)N=C2N)cc1`, the inhibition was 2.11% (inactive).

On to `COc1ccc(/C=C2\SC(=O)N=C2N)cc1OC`, for which the inhibition is -3.06% (inactive).

For the compound `NC1=NC(=O)/C(=C\c2ccc(O)c([N+](=O)[O-])c2)S1`, the inhibition is 2.32% (inactive).

Take `NC1=NC(=O)S/C1=C\c1ccc(F)cc1`: the inhibition was -6.63% (inactive).

Take `CCN=C1S/C(=C\c2cc(OCC)c(O)cc2Br)C(=O)N1CC`: the inhibition is 14.2% (inactive).

As for `CCOc1ccc(N2C(=O)S/C(=C\c3ccc(O)c(OCC)c3)C2=O)cc1`, the inhibition is 9.4% (inactive).

In the case of `C=CCOc1ccc(/C=C2\SC(N)=NC2=O)cc1OC`, the inhibition was 7.81% (inactive).

`C/C=C/c1ccc(OCCN2CCc3ccccc3C2)c(OC)c1`: the inhibition is 17.9% (inactive).

Take `Cc1ccc(C)c(NC(=O)CN(C)C(=O)c2cc([N+](=O)[O-])ccc2N2CCOCC2)c1`: the inhibition was 5.45% (inactive).

`Cc1ccc(SCC(=O)OCC(=O)N(CC(C)C)C2CCS(=O)(=O)C2)cc1C` (stereo not given): the inhibition was 9.24% (inactive).

Regarding `O=C(COC(=O)COc1ccc(Cl)cc1Br)NC1CC1`, the inhibition was -1.39% (inactive).

Regarding `O=C(NCCN1CCOCC1)c1ccc(CS(=O)c2ccccc2Cl)o1` (stereo not given), the inhibition was -0.13% (inactive).

As to `COc1ccc(N2CCN(Cc3nc4sc(C)c(C)c4c(=O)[nH]3)CC2)cc1`, the inhibition is -6.7% (inactive).

On to `COc1cc(/C=C2/NC(=O)N(Cc3ccccc3F)C2=O)cc(OC)c1O`, for which the inhibition was 26.3% (inactive).

As for `COc1ccc(/C=C2/NC(=O)N(Cc3ccccc3F)C2=O)cc1OC`, the inhibition was 5.3% (inactive).

Consider `CSc1ccc(CN2CCC(n3nccc3NC(=O)C3CCOC3)CC2)cc1` (stereo not given), for which the inhibition was 3.42% (inactive).

As for `Cc1ccc[n+](CC(=O)Nc2ccc(C)c(C)c2)c1`, the inhibition is -1.74% (inactive).

Regarding `Cc1ccc(NC(=O)CCc2ccc(C)o2)cc1`, the inhibition was -3.13% (inactive).

For the compound `CC(=O)Nc1ccc(NC(=O)CCc2ccc(C)o2)cc1`, the inhibition is 10.6% (inactive).

As for `CC(=O)c1ccc(NC(=O)C[n+]2cccc(C)c2)cc1`, the inhibition was 8.06% (inactive).

With `CCOC(=O)C1C(c2cc(OC)c(O)c(OC)c2)NC(=S)NC1(O)C(F)(F)F` (stereo not given), the inhibition was 4.21% (inactive).

Take `Cc1ccc(CNC(=O)C(c2ccccc2)c2ccccc2)cc1`: the inhibition was 6.74% (inactive).

As for `COc1ccc(S(=O)(=O)NNC(=O)c2cc3ccccc3o2)cc1`, the inhibition was 9.6% (inactive).

As for `O=C(NC1CC1)c1cc(F)c(F)cc1Cl`, the inhibition was 6.75% (inactive).

For `O=C(/C=C/c1ccc(Br)o1)Nc1nccs1`, the inhibition was -0.09% (inactive).

With `O=C(Nc1ccc2c(c1)OC1(CCCC1)O2)C1CC1`, the inhibition is 9.85% (inactive).

Take `Nc1ccc2c(c1)OC1(CCCCC1)O2`: the inhibition was 22.8% (inactive).

Consider `CC(O)[C@H]1CNC(=O)C(=O)N1CCc1cccc(F)c1` (stereo not given in full), for which the inhibition was 5.42% (inactive).

For the compound `COc1cc(CN2CCC(C(=O)N3CCN(c4ccccc4F)CC3)CC2)cc(OC)c1O`, the inhibition was 23.4% (inactive).

For `O=C(C1CC1)N1CCN(Cc2ccccc2)CC1`, the inhibition was 7.23% (inactive).

Take `CCN1CCN(C(=O)C2CCN(Cc3cc(Cl)ccc3O)CC2)CC1`: the inhibition is 12.1% (inactive).

As for `COc1cc(CN2CCN(c3cccc(C)c3C)CC2)cc(OC)c1O`, the inhibition was 27% (inactive).

Take `CCOc1ccc(CN2CCC(C(=O)N3CCN(c4ccccc4F)CC3)CC2)cc1OC`: the inhibition is 23.7% (inactive).

For the compound `COc1ccccc1N1CCN(Cc2ccc(Br)o2)CC1`, the inhibition is 29.6% (inactive).

As for `COc1ccccc1N1CCN(Cc2ccsc2)CC1`, the inhibition is 25.3% (inactive).

For the compound `COc1ccc(CN2CCC(C(=O)N3CCN(c4ccccc4F)CC3)CC2)cc1OC`, the inhibition was 8.86% (inactive).
